Compound activity from PubChem.
Sampled rows, rich in hits. Any-hit rate of the full collection: about 19%.
Pf growth 48h = inhibits P. falciparum growth in the first generation, 48 h | P. falciparum luciferase growth in erythrocytes, 48 h | Potency, µM (top dose mostly 28.7 µM), inactives show at the highest dose activity change, negative = inhibition, usual class: inhibitors | 5.9% of 310,000 active; note: potency is the fitted concentration of half-maximal effect; % is set by controls: 0 for no effect and ±100 for the full control effect
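Parasite viability was followed by luminescence of a genomically integrated firefly luciferase. Cultures held 0.1% parasitemia at 2% hematocrit (final), incubated under 5% CO2 at 37 C.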
Shiga inhibitor = Shiga toxin inhibition | Vero cells, Shiga toxin protein synthesis inhibition reporter | inhibition, % at 38.7 µM | 9.2% of 290,000 active; in the data active = inhibition mostly above about 28%, no sharp cut-off; inactive = mostly below about 43%; note: 0% is about no effect
Marburg entry inh = Marburg virus entry inhibition | Marburg virus pseudotyped entry inhibition, cell reporter | Potency, µM (doses to about 37.8 µM), inactives show top-dose activity change, negative = inhibition, hits mostly inhibitors | 1.8% of 300,000 active | AID 540276; calls by dose curve; tested in HEK293 cells; note: potency is the fitted concentration of half-maximal effect; % is set by controls: 0 for no effect and ±100 for the full control effect
Cycloheximide cs = counter-screen hit for Shiga toxin inhibitors, cycloheximide; max response, %; cell reporter, cycloheximide protein synthesis inhibition counterscreen; 12% of 300,000 active; AID 2314; in the data active = max response mostly above about 13%, no sharp cut-off; inactive = mostly below about 14%; note: read at 38.3 µM for the half of the compounds with a filed dose; 0% is about no effect
Pf growth 96h = inhibits malaria parasite growth, 96 h; P. falciparum luciferase reporter growth, 96 h; AID 504834; 6.9% of 320,000 active; Potency, µM (doses to about 28.7 µM), for inactives: top-dose activity change, negative = inhibition, hits mostly inhibitors; note: potency is the fitted concentration of half-maximal effect; % is set by controls: 0 for no effect and ±100 for the full control effect
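Luminescence readout: decreased luciferase signal marks inhibited growth of reporter-expressing P. falciparum in infected red cells (2% hematocrit, 0.05% parasitemia final), exposed to compound two generations (96 h, 37 C, 5% CO2).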
LASV entry inh = inhibitors of Lassa virus binding or cell entry | Lassa virus pseudotype entry inhibition, cell reporter | Potency, µM (doses to about 37.9 µM), inactives show at the top dose activity change, negative = inhibition, actives largely listed as inhibitors | 1.2% of 300,000 active | AID 540256; calls by dose curve; tested in HEK293 cells; note: potency is the fitted concentration of half-maximal effect; % is set by controls: 0 for no effect and ±100 for the full control effect; nearly all actives have a fitted effect of over 50% in size
An asterisk follows results filed as active; i = inactive; ? = inconclusive; . = no result shown; [ ] = dose if it differs, or a comment. Unless noted, calls come from the whole dose curve; as a rule, active = well fitted inhibition curve with a large enough effect; inconclusive = small, poorly fitted or top-dose-only effect, or another doubt; inactive = no such curve, though single readings can be large or run the other way.

SMILES	Pf growth 48h	Shiga inhibitor	Marburg entry inh	Cycloheximide cs	Pf growth 96h	LASV entry inh
CCOc1ccc(CCNC(=O)CCn2nc(C)c3c(C)n(-c4ccccc4)nc3c2=O)cc1	?	12	.	2	2%	.
Cc1cccc(C(C(C(=O)c2ccccc2)N2CCOCC2)N2CCOCC2)c1 (stereo unspecified)	.	.	0%[46.1 µM]	.	.	24%[46.1 µM]
O=C(Nc1ccc(S(=O)(=O)N2CCOCC2)cc1)c1ccc(Br)o1	-22%	6	9%	-2	35%	13%
O=C(NCc1nc2ccccc2[nH]1)C1=C[C@H](c2ccccc2)C[C@H](OCc2ccc(CO)cc2)O1	1µM*	29	.	15*	1.7µM*	.
O=C(O)c1ccccc1Nc1ccc(CCc2ccc(Cl)c(Cl)c2)cc1	.	27*	.	16*	.	.
Cc1ccc(C)c(OCc2cc(C(=O)N3CCN(C(=O)c4ccco4)CC3)no2)c1	-3%	78*	-15%	42*	0%	-11%
C/C(=N/NC(=O)c1cccnc1)C1=C(O)CC(C)(C)CC1=O	3%	-16	-11%	-6	?	3%[46.1 µM]
C#CCOCCOCCOCCNc1nc(N2CCOCC2)nc(N2CCN(C(=O)CCCCCCCCCCNC(=O)[C@@H](CCSC)n3cc(CCO)nn3)CC2)n1	0.66µM*	.	.	.	?	.
O=c1c2cc(Cl)ccc2[nH]c(=S)n1Cc1ccco1	9%	27	1%	3	?	5%
CNc1ncnc(Sc2ccc(Cl)cc2)c1[N+](=O)[O-]	9.3µM*	14	-24%	2	-49%	20%
O=C(C1=C[C@H](c2ccc(Br)cc2)C[C@H](OCCCCO)O1)N1CCN(Cc2ccc3c(c2)OCO3)CC1	1.5µM*	-2	.	-1	4.1µM*	.
N#Cc1ccc(/C=C/C(=O)c2ccco2)cc1	25%	26	?	6	-16%	?
COc1cc(/C=C(\C#N)C(=O)Nc2ccc(C)cc2)ccc1OCc1cc(=O)n2nc(C)sc2n1	.	.	-4%[46.1 µM]	.	.	6%[46.1 µM]
O=C(Nc1cccc(-c2cn3c(n2)SCC3)c1)c1ccc2ccccc2n1	88%	133*	-18%[46.1 µM]	45*	i	.
O=C(O)c1ccc(CNC(=O)c2ccc3c(c2)OCCO3)cc1	19%	-4	2%[46.1 µM]	-3	?	12%
Cc1nc(-c2ccccn2)sc1C(=O)Nc1ccc(F)cc1	0%	5	1%	19*	0%	4%
Cc1ccc(NC(=S)NCc2ccc(F)cc2)c(C)c1	?	-2	?	-1	?	15%[46.1 µM]
COCCCNC(=S)N/N=C/c1ccccc1O	?	52*	.	44*	?	.
CCOC(=O)c1c(C)[nH]c(N=Nc2cc(C(=O)O)cc(C(=O)O)c2)c1C	-8%	-5	-12%[46.1 µM]	-3	?	-2%
O=C(Nc1cccc(Cl)c1Cl)c1snnc1-c1ccccc1	-11%	3	?	6	95%	?
N#Cc1c([N+](=O)[O-])cc([N+](=O)[O-])cc1S(=O)(=O)Cc1ccccc1	-10%	.	?	.	-4%	11µM*
CC1(C)Cc2c(sc(NC(=O)c3ccco3)c2C(=O)O)CO1	.	44	-53%	30*	217%	?
Cc1cc(=O)oc2n[nH]c(-c3ccccc3)c12	18%	15	7%	-1	-19%	0%
CC(NC(=O)c1cccs1)C1CCCO1 (stereo unspecified)	26%	3	12%	-1	?	-1%
COC(=O)c1ccccc1NC(=O)c1noc2c1CCC2	3.3µM*	-5	3%	1	1µM*	15%
SMILES	Pf growth 48h	Shiga inhibitor	Marburg entry inh	Cycloheximide cs	Pf growth 96h	LASV entry inh
C/C(=N\Nc1ncc(Cl)cc1Cl)c1ccc(C#N)cc1	74%	47	-6%	9	11%	5%
O=[N+]([O-])c1ccc2nc(SCc3ccccc3Cl)sc2c1	58%	23	-7%	2	12%	-1%
Cn1c(N)c(C(=O)CSc2nnc(C3CC3)n2N)c(=O)n(C)c1=O	7%	.	.	.	0%	.
CC(=O)N1CCc2c(sc(NC(=O)CS(=O)(=O)c3ccc(F)cc3)c2C#N)C1	-13%	.	?	.	?	?
CCCCN(CCCC)S(=O)(=O)c1ccc(NC(=O)CN2CCOCC2)cc1	.	-19	-19%	4	?	-18%
CN1CCN(/N=C/c2c(O)n(C)c(=O)n(C)c2=O)CC1	0%	15	-4%[14.2 µM]	13	?	-3%
